Env fusion inh: HIV envelope-mediated fusion inhibition. HeLa-JRFL Env/CEM21 cell fusion, luciferase. inhibition, % at 12.3 µM. 360,000 tested, 1.1% active. AID 651610;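 active = mean replicate inhibition score of at least 50 and every replicate individually at or above 50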;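 also: 0% = plate neutral controls and 100% = maraviroc near 300 nM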
EWS-Fli inh: blocks EWS/Fli oncoprotein-driven transcription; A673 NR0B1-luciferase reporter, viability-normalised; inhibition, % at 12.6 µM; 350,000 tested, 0.67% active; AID 651661;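 active = mean inhibition of at least 50% after viability correction, with every replicate also passing that limit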;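 also: firefly luciferase signal divided by Alamar Blue viability fluorescence both relative to DMSO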
PAX8 reporter: lowers PAX8-driven luciferase in RMG-I cells; 360,000 tested, 1.2% active; inhibition, % at 12.6 µM; AID 652154; RMG-I TPO-luciferase reporter, SteadyGlo, 24 h;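 active = mean replicate inhibition at least 60% with every replicate also reaching 60%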;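 also: luciferase light reporting Pax8 driven TPO promoter activity; plate controls were median of neutral control wells for no effect and mitoxantrone controls for full effect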
FXN GAA850 act: increases GAA850 frataxin promoter reporter activity. HEK293 lucGAA850 FXN promoter luciferase reporter, 24 h; percent of 10 µM SAHA response. activation, % at 6 µM. 360,000 tested, 0.56% active. AID 540364;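 active = activation above the average of all compounds screened plus 3 SD, cutoff fixed separately per campaign, cut at about 7.5% in these data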;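 also: 0% = DMSO wells and 100% = 10 µM SAHA wells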
CFTR F508del cor: CFTR F508del correction in bronchial cells. CFBE cells, YFP halide quenching; stimulated with forskolin plus potentiator P3; % fluorescence drop versus neutral controls. activity (quench increase), % at 7.58 µM. 350,000 tested, 0.36% active. AID 720511;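 active = mean added fluorescence quench of at least 8% versus neutral control, with both replicates also reaching 8%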;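 also: cells transiently co-express mutant CFTR-F508del with the halide-sensitive YFP; corrector assay measuring rescue of mutant channel to the surface after 24 h compound exposure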
An asterisk follows results filed as active; x = no result shown; [ ] = dose if it differs, or a comment. Sampled rows, rich in hits. Any-hit rate of the full collection: about 2.5%.

SMILES	Env fusion inh	EWS-Fli inh	PAX8 reporter	FXN GAA850 act	CFTR F508del cor
CC1(C)CC(CC(=O)Nc2nccs2)(c2ccccc2)CCO1 (stereo not drawn)	x	-24	69*	0	1
CC(C)(C)CC(=O)Nc1cc(S(=O)(=O)N2CCCCCC2)ccc1Cl	16	4	6	4	x
OCC1OC(n2cnc3c(/C=C(\O)c4ccccc4)ncnc32)C(O)C1O (stereo not drawn)	55*	-64	6	-1	3
COc1ccc(CN(C)C[C@@H]2Oc3c(NS(=O)(=O)c4ccc(OC)cc4)cccc3C(=O)N([C@@H](C)CO)C[C@H]2C)cc1	23[16.7 µM]	-14	x	x	0
CN(C)c1ccc2c(c1)[C@@H]1C[C@@H](CC(=O)NCc3ccc(Oc4ccccc4)cc3)O[C@@H](CO)[C@@H]1O2	-212[16.7 µM]	51*	86*	x	6
Cc1ccc2c(c1)[C@H]1[C@H](CO2)[C@H](c2ccccc2)[C@]2(C)C(=O)Nc3cc(F)c(F)cc3C(=O)N12	-6	59*	6	-9	4
COCC(=O)N1[C@H](CO)[C@H](c2ccccc2-c2cccc(OC)c2)[C@@H]1C#N	x	-4	7	x	0
COCC(=O)N(C)C[C@@H]1Oc2cc(C#CCC3CCCC3)ccc2S(=O)(=O)N([C@@H](C)CO)C[C@@H]1C	6[16.7 µM]	3	74*	x	-5
CCOC(=O)c1[nH]c2c(c1C)C(=O)CC(c1ccco1)C2 (stereo not drawn)	-444	32	83*	0	-2
CCCC#Cc1ccc([C@@H]2[C@@H](CO)N3CCCCN(S(=O)(=O)Cc4ccccc4)C[C@@H]23)cc1	x	-5	-8	x	6
CC(C)OCCCn1c(=S)[nH]c2ccc(N3CCOCC3)cc2c1=O	72*	x	x	0	x
CC(C)NC(=O)N1[C@@H](C#N)[C@H](c2ccc(C#CC3CCCC3)cc2)[C@@H]1CO	-8[16.7 µM]	15	-20	x	6
O=C(NCc1ccccc1)[C@@]1(Cc2ccccc2)N=C(c2ccc(OCCCO)cc2)O[C@H]1c1ccccc1	22[16.7 µM]	21	x	x	-2
COc1ccc(NC(=O)N(C)C[C@H]2OCc3ccccc3-c3ccccc3C(=O)N([C@@H](C)CO)C[C@@H]2C)c(OC)c1	x	-14	x	x	-3
CCOc1ccc(NC(=O)c2ccc(F)c(S(=O)(=O)N3CCN(c4ccccn4)CC3)c2)cc1	57*	x	x	-2	x
CC(=O)c1ccc([C@@H]2C[C@]34CN(Cc5cccc(C(F)(F)F)c5)S(=O)(=O)[C@H]3C[C@H]2O4)cc1	31	0	12	0	-1
O=C(O)C[C@@H]1C=C[C@@H](NC(=O)CCN2CCCCC2)[C@H](CO)O1	x	3	x	x	-1
COc1ccc(-c2cc3nc(C)c(CCC(=O)NCc4ccco4)c(C)n3n2)c(OC)c1	-45	x	x	-2	x
O=C(C[C@H]1C=C[C@@H](NC(=O)Nc2cc(F)ccc2F)[C@@H](CO)O1)NCc1ccccn1	1[16.7 µM]	2	-4	x	-5
C=CCn1c(C)cc(C2=NNC(=NC(C)(C)C)SC2)c1C	13	60*	13	-12	x
C[C@@H]1CN([C@@H](C)CO)C(=O)Cc2cc(NC(=O)CCCCCC(=O)Nc3ccccc3N)ccc2O[C@@H]1CN(C)Cc1ccc(C(F)(F)F)cc1	47[16.7 µM]	34	90*	x	3
C[C@H](CO)N1C[C@H](C)[C@@H](CN(C)C(=O)Nc2ccccc2)OCCCC[C@H](C)Oc2ccc(NC(=O)CCC(F)(F)F)cc2C1=O	-6[16.7 µM]	-4	-9	x	0
COc1ccc2c3c([nH]c2c1)[C@H](CO)N(C(=O)C1CCCC1)CC31CN(Cc2nccs2)C1	x	7	15	x	0
COc1ccc(C2C(C(=O)c3ccccc3)N3c4ccccc4C=CC3C2[N+](=O)[O-])cc1 (stereo not drawn)	10	-33	11	1	23*
C[C@H]1CCCCO[C@@H](CN(C)Cc2ccccc2)[C@@H](C)CN([C@@H](C)CO)C(=O)c2cc(NS(=O)(=O)c3ccc(F)cc3)ccc2O1	6[16.7 µM]	-1	25	x	-2
SMILES	Env fusion inh	EWS-Fli inh	PAX8 reporter	FXN GAA850 act	CFTR F508del cor
CCCCOCCCNC(=O)C[C@H]1C[C@@]2(C(=O)OC)C(=C[C@H](C(C)(C)C)O[C@@H]2C)N(Cc2ccc3c(c2)OCO3)C1=O	74*	4	14	x	0
Cc1cc(SCC(=O)N(CC(C)C)c2c(N)n(CC(C)C)c(=O)[nH]c2=O)nc2ccccc12	2	4	-5	-2	-1
C[C@@H]1CCCCO[C@H](CN(C)Cc2ccc(C(F)(F)F)cc2)[C@H](C)CN([C@H](C)CO)C(=O)c2cc(NC(=O)Nc3ccc(C(F)(F)F)cc3)ccc2O1	11[16.7 µM]	-13	-9	x	-3
CCN(c1nc(N)c(C(=O)N=C(N)N)nc1Cl)C(C)C	69*	13	107*	-1	3
C[C@@H]1CCCCO[C@@H](CN(C)C(=O)Nc2ccc(C(F)(F)F)cc2)[C@@H](C)CN([C@H](C)CO)C(=O)c2cc(NC(=O)c3ccccc3)ccc2O1	10[16.7 µM]	-11	9	x	-1
COc1ccc(Cn2nnnc2C(c2cc3cc(C)ccc3[nH]c2=O)N2CCOCC2)cc1 (stereo not drawn)	67*	x	x	5	x
O=C(N/N=C/c1c(O)ccc2ccccc12)c1cccnc1	13	24	70*	-6	x
CN1C(=O)c2cc(NC(=O)c3cnccn3)ccc2OC[C@H]2O[C@H](CC(=O)O)CC[C@H]21	-13[16.7 µM]	-7	5	x	-1
C[C@H]1CN([C@@H](C)CO)S(=O)(=O)c2ccc(C#CC3CCCC3)cc2O[C@@H]1CN(C)Cc1cccnc1	21[16.7 µM]	19	98*	x	-1

High-throughput results (PubChem)
